Measured values published in PMC12864922, “TDP-43 directly inhibits mRNA accumulation in neurites through modulation of mRNA stability”.
In all, about 9,900 sequences were measured (“r (bound/input frequency ratio)”: median about 0.7, highest 2% from about 6.5 on). The list comes from a sample in which the highest values are over-represented; it also holds similar and randomly drawn sequences.

B1: ENSMUSG00000031028.651|Tub (ssRNA)
RNA: GGGAGUUCUACAGUCCGACGAUCGCUUCGAUAUCCGCAUGCUAGCUGAAAUGUAGAGUGUUCUAUAGAGCAUCUCAGUAGCAUAGAAGGAGAAGCCCAGCUCCAACCUCCUGGACCCCAUACUGGUGACCAGCUUGGUGAGGACAGGCAAAAUUUCUCUAGCUGAGAGCACACUUAGCCAGUUUUCACGCCUAGAACAUAUAUGUCGAUUUGCACAUGAUUGUCUUUUCCUAUUUUGGAGUGGUCAGACAUUUUAUUUUUGUUCAAAAUUAUCUGGAGUUUUAGACAAACUUGCAAAACUGUGCUCUUGCGGUCGCACUAGUGUGGAAUUCUCGGGUGUCAAGG
B2: ENSMUSG00000090935.711|Synj2bp (ssRNA)
RNA: GGGAGUUCUACAGUCCGACGAUCGCUUCGAUAUCCGCAUGCUAAAGAACUGGGCUAAGUCCAGAGCUCUGCUCUCUGAGCAUCUGCCCCAGAUACAGAGGCAGAGUAUGAAGUGGAACAUUGUUUUAUUCCUAGGUGCUCAGGACAGACUGAUCAACCUCCAGUAACAUAUGUGGUUAGUAAGUGCUUCAGCUUGUGUAGCCAUUAAUAACCAAGUCAUAGGAUUGUGAAUCUAAAAUACUCCUGGGUAAAAUUUGUAUUAGAAUGGAAAAAAAAAUGAGGGUCAGAAAGGUGAGCUAACUUCCUCUUGCGGUCGCACUAGUGUGGAAUUCUCGGGUGUCAAGG
B3: ENSMUSG00000029636.217|Wasf3|154:158;247:254 (ssRNA)
RNA: GGGAGUUCUACAGUCCGACGAUCGCUUCGAUAUCCGCAUGCUAAUAAGUCUGUGAUAUCCGCAGGCUUGGGUUACAGGGAGGACCUUGCAGAGGGACCAGGACACUGCCUUCCCUUAGGUGCAUUAUUUACGUGGCCUGCAGCUCUUAAUAUCUCUCACUGUUUAUGAAAAGAAAGAUUCAGAUCCGGGGUGACAUACACACAGUUGACAGGGAAUGCCUGUGGGAUAAUUAAAAAUGGUUUUUGCUCAUGAGUUUGGGAUGUCACCCAGCCGCCCACAUCGCCUGCUAACACACACGACGCCCUCUUGCGGUCGCACUAGUGUGGAAUUCUCGGGUGUCAAGG
B4: ENSMUSG00000031028.206|Tub (ssRNA)
RNA: GGGAGUUCUACAGUCCGACGAUCGCUUCGAUAUCCGCAUGCUACCAGAGAUGAAACCCCUCCGAGUUAAUGUAUAAGGUUGGAAACCUUUCAGUAGGGAAUCAGGCAGUUCCCUGUUGAAAGUUGUCUGAGUUUUUGCACACCAUUCUGAUCUGAUGUGGCCUGUGCCUGGCUCCUCUAUGAGGACUUCGAGCUGUGCACAGACCUUAGCAGGACCACUGCACACUUUGUGUCUGUGUGACAGGCAGCCCAAGGGUUCUGGGGCUGGGCUUGGACACGCCCUCCAUUGGGAUGGCACCACUCACUCUUGCGGUCGCACUAGUGUGGAAUUCUCGGGUGUCAAGG
B5: ENSMUSG00000058297.231|Spock2 (ssRNA)
RNA: GGGAGUUCUACAGUCCGACGAUCGCUUCGAUAUCCGCAUGCUAAACCAUGCCCCAGACUCUAUUUAAAGCCCUAUAGCAUAUAUGAAUAGAGAACGGUGUAUCUAUCAGAGGGGACCACACUGAGCAGCUAGGCCCUGAUGCCAUGCCUCAGCACGCCCUCAGACCUCCAGGCCGGGUGGAAGGGGCUUUUACCCAGAUGUCCUGUGGGGUUUUGUGUGUCUAUUGCUCCCCACUUCCCCCUCUCAAAGGAAAUUUCCUUGAUAUAUUUGAUGAAGAAUUCCUUACCUGGGCCUCUGAUACCCCUCUUGCGGUCGCACUAGUGUGGAAUUCUCGGGUGUCAAGG
B6: ENSMUSG00000061578.43|Ksr2|85:91;96:100 (ssRNA)
RNA: GGGAGUUCUACAGUCCGACGAUCGCUUCGAUAUCCGCAUGCUAAGCCACAGACUGAGCACACCACCUCGGACUGUGGAGACCAAGACACAUGCCCAGUGGGCAGACUCAGACUCACACGCUGGACCACACACACCGCAACACACUACACAUGGACAGGGCCAACUGCUAUCCUUCUGCCUGGACGAGCCAGCUGUGGAGUGUCCCAGCUGUGCUAUCCUGGAACACAGAACCAGGAUGGAACCAGAAACAAUACACCUGCUCCGUUGUCAAGGCUUCUAGGCCAAGGUCAGGGUAGGGAGGUGCUCUUGCGGUCGCACUAGUGUGGAAUUCUCGGGUGUCAAGG
B7: ENSMUSG00000029636.220|Wasf3 (ssRNA)
RNA: GGGAGUUCUACAGUCCGACGAUCGCUUCGAUAUCCGCAUGCUACAGGCUUGGGUUACAGGGAGGACCUUGCAGAGGGACCAGGACACUGCCUUCCCUUAGGUGCAUUAUUUACGUGGCCUGCAGCUCUUAAUAUCUCUCACUGUUUAUGAAAAGAAAGAUUCAGAUCCGGGGUGACAUUGUGUCAGUUGACAGGGAAUGCCUGUGGGAUAAUUAAAAAUGGUUUUUGCUCAUGAGUUUGGGAUGUCACCCAGCCGCCCACAUCGCCUGCUAUGUGUGUGGACGCCUGUCCGCUUGGCCAGCUACUCUUGCGGUCGCACUAGUGUGGAAUUCUCGGGUGUCAAGG
B8: ENSMUSG00000029636.163|Wasf3 (ssRNA)
RNA: GGGAGUUCUACAGUCCGACGAUCGCUUCGAUAUCCGCAUGCUACAUGGAAGCUUGGCUUUAGCUGAGAGAUGCCACCAGCUGUUCACAACCCAUGGUGCUGUGGCUAGAUUCCUGCUCAGUCUCUCAAACAGGGCCACACCCCUCCUGAAGCACAGCUCUCUUCUCUCCUGUUGUCGGCACAUUUUCAAUUUUAAAAAGUACCUCACAAGAUAAACUUGAUUCAGCCAGUUGCCCGGGCAGAGACCUGACUUCCCCUCUCCUGCCCUGAUCCUUUUUACCAAAUGGCGAUUCCAUAGUCCUGGCUCUUGCGGUCGCACUAGUGUGGAAUUCUCGGGUGUCAAGG

biological target: TDP-43 (Homo sapiens, UniProt Q13148 1-414); experiment: RNA Bind-n-Seq with designed 260-mer pool; 25 mM Tris-HCl, 150 mM KCl, 3 mM MgCl2, BSA (printed 500 mg/mL), 20 units/mL SUPERase IN; pH not stated; 500 nM RNA pool, 1 h, 4 C; TDP-43 5, 50, 500 nM; high values mean tight binding; conditions: protein: recombinant; tags: SBP (GST cleaved off with PreScission; pGEX-GST-SBP)
Sequence (Q13148 whole entry): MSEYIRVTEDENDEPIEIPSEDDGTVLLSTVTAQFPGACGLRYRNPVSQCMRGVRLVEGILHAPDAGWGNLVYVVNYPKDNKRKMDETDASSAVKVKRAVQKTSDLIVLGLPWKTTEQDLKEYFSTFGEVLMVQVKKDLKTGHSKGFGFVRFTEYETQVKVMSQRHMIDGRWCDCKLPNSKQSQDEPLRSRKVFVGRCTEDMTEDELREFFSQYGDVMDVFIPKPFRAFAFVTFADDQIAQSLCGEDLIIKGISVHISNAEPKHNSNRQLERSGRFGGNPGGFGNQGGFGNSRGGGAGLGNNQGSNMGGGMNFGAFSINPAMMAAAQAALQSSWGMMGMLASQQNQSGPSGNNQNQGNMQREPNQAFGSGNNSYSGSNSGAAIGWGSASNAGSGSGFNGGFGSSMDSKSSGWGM
Summary of the method: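 In 25 mM Tris-HCl, 150 mM KCl, 3 mM MgCl2, BSA and SUPERase IN, 500 nM of an in vitro-transcribed 260-nt 3′ UTR oligo pool was incubated for 1 h at 4 °C with SBP-tagged TDP-43 (5, 50 or 500 nM) captured on streptavidin beads. RNA remaining after washes was biotin-eluted, reverse transcribed, PCR-amplified and sequenced. Binding, R, is the bound-sample abundance of each oligo, normalized to mapped reads, divided by its abundance in input. Each duplicate used a separate, independent protein batch.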

Binder	binding signal
B1	0.18 R (bound/input frequency ratio)
B2	1.47 R (bound/input frequency ratio)
B3	1.49 R (bound/input frequency ratio)
B4	1.26 R (bound/input frequency ratio)
B5	0.453 R (bound/input frequency ratio)
B6	0.525 R (bound/input frequency ratio)
B7	3.17 R (bound/input frequency ratio)
B8	0.217 R (bound/input frequency ratio)
